# Screening results (PubChem BioAssay)
# ST2 inh: blocks human ST2 binding to IL-33 | Q01638 | 78,000 tested, 2.3% active | AlphaLISA ST2-Fc/biotin-IL-33 interaction, 1 h | AID 1259354 | inhibition, % for hits at 17 µM; in the data active means inhibition above about 30%
# Target sequence (Q01638 whole entry, looked up): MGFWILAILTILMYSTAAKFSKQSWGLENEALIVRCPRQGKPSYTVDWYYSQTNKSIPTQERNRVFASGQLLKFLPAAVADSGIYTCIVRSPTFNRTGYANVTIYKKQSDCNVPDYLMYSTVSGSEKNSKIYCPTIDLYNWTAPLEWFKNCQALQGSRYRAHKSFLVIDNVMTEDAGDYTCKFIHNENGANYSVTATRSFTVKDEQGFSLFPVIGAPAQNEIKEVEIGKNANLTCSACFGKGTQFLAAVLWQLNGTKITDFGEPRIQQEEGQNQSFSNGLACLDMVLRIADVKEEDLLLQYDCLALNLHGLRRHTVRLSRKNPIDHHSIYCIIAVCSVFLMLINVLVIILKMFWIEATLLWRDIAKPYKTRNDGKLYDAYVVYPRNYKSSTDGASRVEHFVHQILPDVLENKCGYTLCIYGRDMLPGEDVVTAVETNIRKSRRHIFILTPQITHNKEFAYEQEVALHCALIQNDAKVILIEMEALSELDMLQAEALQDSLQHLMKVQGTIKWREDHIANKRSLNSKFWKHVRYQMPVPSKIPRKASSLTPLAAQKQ
# * marks the source's active call; other numbers are inactive results; i = inactive; ! = a repeat was not active. Many of the other results were omitted from the sample, so hits are more common in it than they were.
SMILES,ST2 inh
CCSc1nc2c(cc1C#N)CCCC2,i
Cc1cc(N2CCOC(CN)C2)nc(-c2ccccc2)n1 (stereo not drawn),i
CCC(C)c1ccccc1OCCCCN1CCCC1 (stereo not drawn),i
CCC(C)NS(=O)(=O)c1cccc2cccnc12 (stereo not drawn),i
Cc1cc(C)c(S(=O)(=O)N2CCCCC2)cc1S(=O)(=O)N1CCCCC1,i
COc1ccc(Nc2cc(C)nc3c(C)c(C)ccc23)cc1OC,i
COc1ccccc1/C=C1\C(=O)N(c2ccc(Cl)cc2Cl)N=C1C,i
O=C(C[C@@H]1CCNC[C@@H]1Cc1cc(COc2ccccc2)on1)N1CCOCC1,i
CC1C(=O)C(C)C(c2ccc(N(C)C)cc2)NC1c1ccc(N(C)C)cc1 (stereo not drawn),36.0%*!
Cc1ccc(Nc2nnc(Cc3ccccc3)c(=O)[nH]2)c(C)c1,i
O=C(O)C1CC=CCC1C(=O)Nc1ccc2c(c1)OCO2 (stereo not drawn),i
CCN1CCN(Cc2ccc(-c3ccccc3)cc2)CC1,i
N#CC1=C(N)Oc2cc(N)ccc2C1c1cccc(I)c1 (stereo not drawn),i
CCOC(=O)C1=NN(c2cccc(Cl)c2)C2C(=O)N(c3ccccc3Cl)C(=O)C12 (stereo not drawn),i
Cc1ccc(CNC(=O)NCCc2nc3cccnc3n2Cc2ccc(C)cc2)cc1,i
CC(C)N1Cc2c(sc3c2CCCC3)N(C(=O)c2ccccc2)C1,i
C[C@H]1[C@@H]2[C@@H](O)C([C@H](C)C(=O)NCCN3CCOCC3)CC[C@@]2(C)CC[C@@H]1NC(=O)C1CCCCC1 (stereo partly drawn),32.0%*
CC1CC(=O)C2=C(CCC3(O)C2C(=O)c2cccc(O)c2C3O)C1 (stereo not drawn),31.0%*
Cc1nn(C)c(Cl)c1CN(Cc1cccnc1)CC1CCN(C2CCCC2)CC1,i
O=c1[nH]nc(Cc2cccnc2)n1Cc1cccs1,i
Cc1ccc(Nc2cc(C)nc(Nc3ccc(NC(=O)C(C)(C)C)cc3)n2)cc1,33.0%*
CSCCOC(=O)C1=C(C)NC(=O)NC1c1cccc(O)c1 (stereo not drawn),i
COc1cccc(C2C(C(=O)c3ccc(C)o3)=C(O)C(=O)N2CCCN(C)C)c1OC (stereo not drawn),i
CC1=NN(c2ccccc2)C(=O)/C1=C/c1ccccc1OCc1ccc(C(=O)O)cc1,i
CC1CCc2c(sc(NC(=O)c3ccccc3Cl)c2C(=O)NCc2ccco2)C1 (stereo not drawn),i
SMILES,ST2 inh
COc1ccc(-c2csc(/C(C#N)=C/c3ccc(Cl)cc3)n2)cc1,34.0%*
Cc1csc(=Nc2ccccc2)n1CC(O)c1ccc([N+](=O)[O-])cc1 (stereo not drawn),39.0%*
CCn1c(CCNC(=O)C(C)(C)C)nc2ccccc21,i
Cn1c(=O)cc(SCC(=O)N2CCN(c3ccc(F)cc3)CC2)c2ccccc21,i
Cc1ccc(S(=O)(=O)Cc2noc([C@@H]3C[C@@H](O)CN3Cc3c[nH]c4ccccc34)n2)cc1,i
O=[N+]([O-])c1cc(C=Nc2ccccc2I)ccc1Br,35.0%*
CCCCn1c(=N)n(CCOc2ccc(C)cc2)c2ccccc21,i
COCCNc1nc2c(c(=O)n(C)c(=O)n2C)n1Cc1cccc(Br)c1,i
COc1cccc(NC(=O)C(=O)NCc2ccc(C)cc2)c1,i
CCOc1ccc2nc(N3CCCC(N4CCN(c5nonc5C)CC4)CC3)nc(C)c2c1 (stereo not drawn),i
O=C(CN1C(=O)CCSc2ccccc21)Nc1ccc(Br)cc1,i
O=C(CSc1nc2ccccc2s1)c1ccccc1,i
CCOC(=O)C1C(=O)C=C(c2ccc(OC)c(OC)c2)CC1c1cccs1 (stereo not drawn),i
O=C(c1ccc(Br)o1)N1CCCC1,i
O=C(NC1CCCCC1)c1cc2cc3ccc(Cl)cc3nc2o1,43.0%*!
C=CCn1c(-c2ccccc2)csc1=Nc1cccc([N+](=O)[O-])c1,59.0%*
Cc1cc(NC(=O)c2noc3c2CC(C)CC3)no1 (stereo not drawn),i
CC(=O)c1cccc(NC(=O)C(Cc2ccccc2)N2C(=O)c3ccccc3C2=O)c1 (stereo not drawn),i
CCOc1ccc2sc(C=NCCc3ccccn3)c(O)c2c1,i
COCCNC(=O)[C@@H](C)[C@@H]1CC[C@@]2(C)CC[C@H](NC(=O)C3CC3)[C@@H](C)[C@@H]2[C@H]1O,i
COc1ccc(NC(=O)Cc2ccccc2[N+](=O)[O-])cc1OC,i
COc1cc(C(=O)Nc2nc(-c3cc(Cl)sc3Cl)cs2)cc(OC)c1OC,i
CCOC(=O)Cc1csc2nc(-c3ccc(C)cc3)c(NC3CCCCC3)n12,i
COc1cc(CN2CCN(c3ccc(F)cc3)CC2)cc([N+](=O)[O-])c1O,i
CCSC1=N/C(=C\c2cc3c(cc2Cl)OCO3)C(=O)S1,i
COc1ccc(NCCNc2ccc(OC)cc2)cc1,48.0%*
